Assay results reported in PubChem BioAssay (NCATS).
Values joined by “and” are separate entries in the source; they are usually repeats but may differ in a detail not shown here. Identical values can stand only once. Records with an inconclusive call do not appear. Active and inactive are the calls of the source. Unless noted, the call rests on the fitted dose curve; in most records, active means well fitted curve in either direction with a large enough effect (not every such curve was filed as active); inconclusive means small, poorly fitted or top-dose-only effect, or another doubt; inactive means flat fitted curve, though single readings scatter.

Assays:
[1] = AP1 Signaling Pathway (AID 357); details: ME-180 AP-1-bla reporter, EGF-induced, beta-lactamase ratio, 5 h;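 further: ME-180 reporter cells stimulated with EGF at its EC50 level; on the % scale 0 is the no-effect control and ±100 the full control effect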
Procedure, shortened: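 In this screen, ME-180 cells in Opti-MEM with 0.5% dialyzed FBS received EC50 EGF and compound titrations for 5 h. AP-1 reporter beta-lactamase was detected via CCF4 ratio, giving AC50 for positive and negative modulators.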

[2] = molecular target: Cytochrome P450 1A2 (Homo sapiens) (UniProt P05177); test: p450-cyp1a2 (AID 410; calls by dose curve; further: potency means the concentration at half of the fitted maximal effect;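 on activity change, negative = inhibition: -100% = full effect of reference inhibitor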); details: recombinant CYP1A2, luciferin-ME demethylation, luminescence; series mostly up to 25.6 µM
Cytochrome P450 1A2 (Homo sapiens), sequence (P05177 whole entry, looked up): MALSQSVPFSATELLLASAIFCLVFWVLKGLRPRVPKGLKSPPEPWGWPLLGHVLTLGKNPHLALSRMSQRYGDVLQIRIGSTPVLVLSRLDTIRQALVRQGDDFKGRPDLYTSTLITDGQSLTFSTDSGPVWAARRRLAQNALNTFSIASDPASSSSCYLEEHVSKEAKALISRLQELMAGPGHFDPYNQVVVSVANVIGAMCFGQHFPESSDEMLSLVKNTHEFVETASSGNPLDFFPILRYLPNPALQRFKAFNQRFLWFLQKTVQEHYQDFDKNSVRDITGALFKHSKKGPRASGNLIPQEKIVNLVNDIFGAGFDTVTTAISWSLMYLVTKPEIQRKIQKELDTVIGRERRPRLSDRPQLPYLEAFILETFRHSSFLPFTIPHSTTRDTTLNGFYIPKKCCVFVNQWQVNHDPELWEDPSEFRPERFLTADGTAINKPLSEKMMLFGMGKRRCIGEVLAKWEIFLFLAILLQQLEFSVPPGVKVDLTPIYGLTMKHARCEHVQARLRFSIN
Procedure, shortened: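 20nM CYP1A2 with 100uM Luciferin-ME (at Km) in 100mM KPO4; compound preincubated 10 min, NADPH regeneration added, 60 min at room temperature. Luciferin quantified by luminescence after detection reagent; normalized to 57 uM furafylline.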

[3] = NFAT Signaling Pathway (AID 444); details: Jurkat NFAT-bla M1, carbachol, beta-lactamase ratio, 5 h;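 further: carbachol stimulus at about its EC50 of 1 µM final; on the % scale 0 is the no-effect control and ±100 the full control effect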
Procedure, shortened: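 Read-out: CCF4 FRET ratio (460 nm/530 nm) after 1 h RT dye loading, used for %activity and AC50 from titration series. Cells: Jurkat NFAT-β-lactamase/M1 line, treated with compound plus 1 uM carbachol for 5 h, 37 °C.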

[4] = Stat Signaling Pathway (AID 446); details: ME-180 SIE beta-lactamase reporter, IL-6 stimulated, 5 h;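 further: ME-180 cervical cancer cells given 40 pM IL-6 alongside compound; SIE-controlled beta-lactamase reporter measured as 460/530 nm FRET emission ratio; on the % scale 0 is the no-effect control and ±100 the full control effect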
Procedure, shortened: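 Reporter line: ME-180 cervical carcinoma, SIE-beta-lactamase. Treatment: compound with 40 pM IL-6, 5 hrs, 37 C, in low-serum OPTI-MEM with 10 mM HEPES pH 7.3. Detection: 460/530 nm fluorescence.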

[5] = molecular target: Glucocorticoid receptor (Homo sapiens) (UniProt P04150); test: GR-GFP Redistribution (AID 450;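 active means compounds whose dose series gives a full or clear partial fitted curve of increased nuclear translocation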; further: potency means the concentration at half of the fitted maximal effect); details: U2OS GR-GFP nuclear translocation, laser cytometry, 2 h
Glucocorticoid receptor (Homo sapiens), sequence (P04150 whole entry, looked up, the tested form may be a part): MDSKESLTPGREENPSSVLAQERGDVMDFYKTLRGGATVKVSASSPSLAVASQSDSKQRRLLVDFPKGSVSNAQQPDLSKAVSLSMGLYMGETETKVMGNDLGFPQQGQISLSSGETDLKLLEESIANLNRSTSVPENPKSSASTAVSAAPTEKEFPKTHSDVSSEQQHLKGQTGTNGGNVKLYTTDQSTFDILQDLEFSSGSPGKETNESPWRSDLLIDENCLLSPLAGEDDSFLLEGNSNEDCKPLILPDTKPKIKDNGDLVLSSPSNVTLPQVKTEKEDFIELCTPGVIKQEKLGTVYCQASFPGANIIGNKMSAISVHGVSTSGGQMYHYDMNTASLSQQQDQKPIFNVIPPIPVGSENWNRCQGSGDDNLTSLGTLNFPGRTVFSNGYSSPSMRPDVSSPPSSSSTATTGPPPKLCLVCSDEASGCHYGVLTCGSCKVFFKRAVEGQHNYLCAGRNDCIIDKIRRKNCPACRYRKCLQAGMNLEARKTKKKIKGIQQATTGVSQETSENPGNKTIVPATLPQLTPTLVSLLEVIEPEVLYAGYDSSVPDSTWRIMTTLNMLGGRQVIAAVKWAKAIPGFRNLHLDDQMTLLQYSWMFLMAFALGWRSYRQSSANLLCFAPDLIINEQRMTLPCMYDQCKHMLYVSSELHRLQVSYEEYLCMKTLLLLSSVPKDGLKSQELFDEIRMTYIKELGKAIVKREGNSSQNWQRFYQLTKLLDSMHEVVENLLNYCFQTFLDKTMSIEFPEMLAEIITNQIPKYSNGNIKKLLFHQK

[6] = molecular target: Glucocorticoid receptor (Homo sapiens) (UniProt P04150); test: GR-EFC Redistribution (AID 451; calls by dose curve; further: potency means the concentration at half of the fitted maximal effect); details: CHO-K1 GR-EFC translocation, beta-gal luminescence, 2 h
Procedure, shortened: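 Translocation of GR-ED fusion to nuclear EA restores b-gal, read by luminescence after 1 h room-temperature detection. Engineered CHO-K1 biosensor cells, 1,000/well, exposed 2 h at 37 C to titrations up to 46 uM final.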

[7] = molecular target: Mitogen-activated protein kinase 10 (Mus musculus) (UniProt Q61831); test: JNK3 AlphaScreen Assay (AID 530); details: JNK3 lysate, c-Jun phosphorylation; series mostly up to 25.6 µM;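 further: kinase came from lysate of stimulated human HepG2 cells; signal reports phosphorylation of biotinylated GST-cJun 1-79 at Ser73 with 10 µM ATP; on the % scale 0 is the no-effect control and ±100 the full control effect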
Procedure, shortened: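 Compound titrations were preincubated 15 minutes at room temperature with substrate, antibody and pre-activated JNK3-containing HepG2 lysate. Reactions were started with 10 uM ATP and stopped with EDTA-containing bead buffer for AlphaScreen detection.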

[8] = Cell Viability - BJ (AID 421; calls by dose curve;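 further: potency means the concentration at half of the fitted maximal effect; cells exposed to compound for 40 hours at 37 °C before readout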); details: BJ fibroblast viability, qHTS
Procedure, shortened: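 Cytotoxicity as drop in intracellular ATP (CellTiter-Glo, 20 min RT) after 40 hr compound exposure of BJ fibroblasts at 37 °C. Titrations scaled between DMSO and 100 uM tamoxifen, Hill-fitted for AC50.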

[9] = Cell Viability - Jurkat (AID 426;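 active means dose-dependent loss of cell ATP signal giving a full or clear fitted curve, ranked by lower potency value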; further: potency means the concentration at half of the fitted maximal effect); details: qHTS
Procedure, shortened: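 Jurkat (Clone E6-1) cells, 5000/well in complete medium, exposed to compounds for 40 hr at 37C; intracellular ATP measured by CellTiter-Glo luminescence after 20 min at room temperature. AC50 from Hill fits.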

[10] = Cell Viability - HepG2 (AID 433; calls by dose curve;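 further: potency means the concentration at half of the fitted maximal effect; potency for ATP loss meaning cytotoxicity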); details: qHTS
Procedure, shortened: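 HepG2 hepatocellular carcinoma cells (1500/well) were treated with compounds for 40 h at 37 °C in complete medium; intracellular ATP was read by CellTiter-Glo luminescence. Data were normalized to DMSO and 100 uM tamoxifen, and AC50 came from Hill fits.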

[11] = Cell Viability - MRC5 (AID 434; calls by dose curve;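 further: potency means the concentration at half of the fitted maximal effect; potency reflects cytotoxicity seen as loss of intracellular ATP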); details: MRC5 lung fibroblast viability, qHTS
Procedure, shortened: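 qHTS cytotoxicity in human lung fibroblast MRC5 cells; 40 hr treatment, 37 °C; cellular ATP by luciferase luminescence; DMSO = 0%, 100 uM tamoxifen = 100% inhibition; Hill-fit AC50.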

[12] = Cell Viability - N2a (AID 540; active means well fitted curve in the direction sought with a large enough effect; an effect the other way counts as inactive or inconclusive; further: potency means the concentration at half of the fitted maximal effect; nearly all actives have a fitted effect of over 45% in size); details: N2a mouse neuroblastoma cell viability; activity change, negative = cytotoxicity: at 92.2 µM (top of the series)
Procedure, shortened: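 Mouse neuroblastoma N2a cells, 1500/well, exposed to compounds 40 h at 37 °C in complete medium. Viability measured as cellular ATP by CellTiter-Glo luminescence; AC50 from Hill fits of concentration-response.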

[13] = Cell Viability - NIH 3T3 (AID 541; active means well fitted curve in the direction sought with a large enough effect; an effect the other way counts as inactive or inconclusive; further: potency means the concentration at half of the fitted maximal effect; nearly all actives have a fitted effect of over 25% in size); details: NIH 3T3 cell viability, qHTS; activity change, negative = cytotoxicity: at 92.2 µM (top of the series)
Procedure, shortened: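 Mouse NIH 3T3 fibroblasts, 1000 cells/well, rested 5 hr at 37 °C, then exposed to compound for 40 hr at 37 °C in complete medium. Viability read as intracellular ATP by CellTiter-Glo luminescence; AC50 from Hill-equation fits of concentration-response data.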

[14] = Cell Viability - HUV-EC-C (AID 542; active means well fitted curve in the direction sought with a large enough effect; an effect the other way counts as inactive or inconclusive; further: potency means the concentration at half of the fitted maximal effect; nearly all actives have a fitted effect of over 35% in size); details: HUV-EC-C endothelial cell viability, qHTS; series mostly up to 92.2 µM
Procedure, shortened: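 HUV-EC-C human vascular endothelial cells, 1000/well, exposed to compound for 40 hr at 37 °C in complete medium. Intracellular ATP was read by CellTiter-Glo luminescence. AC50 came from Hill-equation fits of concentration-response data.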

[15] = Cell Viability - H-4-II-E (AID 543; active means well fitted curve in the direction sought with a large enough effect; an effect the other way counts as inactive or inconclusive; further: potency means the concentration at half of the fitted maximal effect; nearly all actives have a fitted effect of over 35% in size); details: H-4-II-E rat hepatoma viability; series mostly up to 92.2 µM
Procedure, shortened: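 Rat hepatoma H-4-II-E cells, 1500 per well, treated 40 h at 37 °C in complete medium. Cellular ATP read by CellTiter-Glo luminescence; AC50 from Hill fits of concentration-response.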

[16] = Cell Viability - SH-SY5Y (AID 544; active means well fitted curve in the direction sought with a large enough effect; an effect the other way counts as inactive or inconclusive; further: potency means the concentration at half of the fitted maximal effect; nearly all actives have a fitted effect of over 55% in size); details: SH-SY5Y neuroblastoma cell viability; viability change, negative = cytotoxic: at 92.2 µM (top of the series)
Procedure, shortened: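 SH-SY5Y human neuroblastoma cells (1500/well) incubated 5 h, then compound-treated 40 h at 37 °C in complete medium. Viability read as intracellular ATP by CellTiter-Glo luminescence after 20 min; AC50 from Hill-equation fits of qHTS concentration-response.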

CN(C(=O)CN(CCO)CC(=O)N(C)C(C)(C)Cc1ccccc1)C(C)(C)Cc1ccccc1
inactive: activity change, negative = inhibition ([1]; at 17.2 µM (top of the series)) -21.6% | Potency [2] | activity change, negative = inhibition ([3]; at 17.2 µM (top of the series)) -2.45% | activity, negative = inhibition ([4]; at 17.2 µM (top of the series)) 5.14% | Potency [5] > 20.6 µM | Potency [6] > 20.6 µM | outcome [7]

CCOC(=O)n1ccn(C)c1=S
inactive: activity change, negative = inhibition ([1]; at 17.2 µM (top of the series)) 13.2% | activity change, negative = inhibition ([3]; at 17.2 µM (top of the series)) -13.3% | activity, negative = inhibition ([4]; at 17.2 µM (top of the series)) 4.14% | Potency [5] > 20.6 µM | Potency [6] > 20.6 µM | outcome [7]
active: Potency [2] 12.6 µM

Cc1ccnc(NS(=O)(=O)c2ccc(N)cc2)n1
inactive: activity change, negative = inhibition ([1]; at 17.2 µM (top of the series)) 17.4% | Potency [2] | activity change, negative = inhibition ([3]; at 17.2 µM (top of the series)) 0.552% | activity, negative = inhibition ([4]; at 17.2 µM (top of the series)) -12.6% | Potency [5] > 20.6 µM | Potency [6] > 20.6 µM | outcome [7]

Oc1cc(O)c2c(c1)O[C@H](c1ccc(O)c(O)c1)[C@H](O)C2
inactive: activity change, negative = inhibition ([1]; at 17.2 µM (top of the series)) 10.1% and 0.263% | activity change, negative = inhibition ([1]; at 38 µM (top of the series)) -5.09% | Potency [2] | activity change, negative = inhibition ([3]; at 17.2 µM (top of the series)) -6.82% and 0.191% | activity change, negative = inhibition ([3]; at 38 µM (top of the series)) -2.11% | activity, negative = inhibition ([4]; at 17.2 µM (top of the series)) -2.66% and 0.865% | activity, negative = inhibition ([4]; at 38 µM (top of the series)) -26.7% | Potency [5] > 46 µM and > 20.6 µM | Potency [6] > 46 µM and > 20.6 µM | outcome [7]

COc1c2occc2c(OC)c2c(=O)cc(C)oc12
active: Potency [2] 0.02 µM
inactive: activity change, negative = inhibition ([1]; at 17.2 µM (top of the series)) 4.61% and -2.27% | activity change, negative = inhibition ([3]; at 17.2 µM (top of the series)) 4.03% and 8.21% | activity, negative = inhibition ([4]; at 17.2 µM (top of the series)) 7.57% and -1.58% | Potency [5] > 20.6 µM | Potency [6] > 20.6 µM | outcome [7]

COc1cc(-c2ccc(=O)[nH]n2)ccc1OC(F)F
active: Potency [2] 10 µM and 5.01 µM and 2.51 µM
inactive: activity change, negative = inhibition ([1]; at 17.2 µM (top of the series)) -8.42% | activity change, negative = inhibition ([1]; at 38 µM (top of the series)) 17.6% | activity change, negative = inhibition ([3]; at 17.2 µM (top of the series)) -13.5% | activity change, negative = inhibition ([3]; at 38 µM (top of the series)) -7.13% | activity, negative = inhibition ([4]; at 17.2 µM (top of the series)) 0.425% | activity, negative = inhibition ([4]; at 38 µM (top of the series)) -14.4% | Potency [5] > 46 µM and > 20.6 µM | Potency [6] > 46 µM and > 20.6 µM | outcome [7]

C1CCc2nnnn2CC1
inactive: activity change, negative = inhibition ([1]; at 17.2 µM (top of the series)) 8.91% | activity change, negative = inhibition ([1]; at 38 µM (top of the series)) 6.67% | Potency [2] | activity change, negative = inhibition ([3]; at 17.2 µM (top of the series)) -9.11% | activity change, negative = inhibition ([3]; at 38 µM (top of the series)) -6.06% | activity, negative = inhibition ([4]; at 17.2 µM (top of the series)) 5.56% | activity, negative = inhibition ([4]; at 38 µM (top of the series)) -9.49% | outcome [7]

O=C(O)c1cc2cc(Cc3cccnc3)ccc2o1
inactive: activity change, negative = inhibition ([1]; at 38 µM (top of the series)) -4.5% | Potency [2] | activity change, negative = inhibition ([3]; at 38 µM (top of the series)) -0.641% | activity, negative = inhibition ([4]; at 38 µM (top of the series)) 6.34% | Potency [5] > 46 µM | Potency [6] > 46 µM | outcome [7]

CNCCC=C1c2ccccc2CCc2ccccc21
active: Potency [2] 25.1 µM | activity change, negative = inhibition ([3]; at 7.69 µM (top of the series)) -80.1% | activity change, negative = inhibition ([3]; at 17.2 µM (top of the series)) -86.8%
inactive: activity change, negative = inhibition ([1]; at 7.69 µM (top of the series)) -6.8% | activity change, negative = inhibition ([1]; at 17.2 µM (top of the series)) 15.1% and 18.2% | activity change, negative = inhibition ([1]; at 38 µM (top of the series)) 16.2% | activity, negative = inhibition ([4]; at 7.69 µM (top of the series)) -5.09% | activity, negative = inhibition ([4]; at 17.2 µM (top of the series)) -1.99% and -5.78% | activity, negative = inhibition ([4]; at 38 µM (top of the series)) -27.8% | Potency [5] > 46 µM and > 20.6 µM | Potency [6] > 46 µM and > 20.6 µM and > 9.22 µM | outcome [7]

CC(C)COC(=O)OCN1C(=O)CN(CCN2CC(=O)N(COC(=O)OCC(C)C)C(=O)C2)CC1=O
inactive: activity change, negative = inhibition ([1]; at 38 µM (top of the series)) 5.55% | Potency [2] | activity change, negative = inhibition ([3]; at 38 µM (top of the series)) 7.64% | activity, negative = inhibition ([4]; at 38 µM (top of the series)) -1.3% | Potency [5] > 46 µM | Potency [6] > 46 µM | outcome [7]

Oc1ccc(O)cc1
active: Potency [9] 4.41 µM | Potency [12] 20 µM | Potency [13] 20 µM | Potency [14] 39.8 µM | Potency [15] 79.4 µM | Potency [16] 3.16 µM
inactive: activity change, negative = inhibition ([1]; at 38 µM (top of the series)) -22.8% | Potency [2] | Potency [8] > 92 µM | Potency [10] > 92 µM | Potency [11] > 92 µM | activity change, negative = inhibition ([3]; at 38 µM (top of the series)) -5.74% | activity, negative = inhibition ([4]; at 38 µM (top of the series)) 3.99% | Potency [5] > 46 µM | Potency [6] > 46 µM | outcome [7]

C[C@H]1[C@H](NC(=O)/C(=N/OC(C)(C)C(=O)O)c2csc(N)n2)C(=O)N1S(=O)(=O)O (stereo in doubt)
inactive: activity change, negative = inhibition ([1]; at 17.2 µM (top of the series)) 1.44% | Potency [2] | activity change, negative = inhibition ([3]; at 17.2 µM (top of the series)) 3.56% | activity, negative = inhibition ([4]; at 17.2 µM (top of the series)) 8.78% | Potency [5] > 20.6 µM | Potency [6] > 20.6 µM | outcome [7]
